test system: NEK6; details: concentration: 1 μM,replicates: in singlicate; n = 1
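Further: KINOMEscan kinase panel screen.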

`O=C(NCCNc1ccnc(NCc2ccc(F)cc2)n1)c1cc2ccccc2s1` [GSK1379944] and `COc1ccc(C[C@@H](CN)NC(=O)c2cc(Br)c(-c3ccnc4[nH]ccc34)s2)cc1.Cl.Cl` [GSK1389063] are the same in “%Inh” value: 0% for the first, 0% for the second.

`Cl.Cl.NC[C@H](CC1CCCCC1)NC(=O)c1cc(Br)c(-c2ccnc3[nH]ccc23)s1` [GSK1581427] and `Cl.Cl.NC[C@H](Cc1ccc(C(F)(F)F)cc1)NC(=O)c1cc(Br)c(-c2ccnc3[nH]ccc23)s1` [GSK1487252] are the same in “%Inh” value: 0% for the first, 0% for the second.

Compared with `Cc1ccc2c(-c3ccncc3)c(-c3ccc(F)cc3)nn2c1.Cl` [GW461484], `Cl.Oc1cc(-c2nc(-c3ccccc3)[nH]c2-c2ccncc2)ccc1Cl` [SB-386023] is higher in “%Inh” value: 0% for the first, 28% for the second.

Compared with `CC(C)N1C(=O)Cc2cc(Nc3ncc(C(F)(F)F)c(NCc4cccc(S(C)(=O)=O)c4)n3)ccc21`, `CCN(CC)CCOc1ccc(Nc2ncc3cc(-c4c(Cl)cccc4Cl)c(=O)n(C)c3n2)cc1` [SB-601273] is higher in “%Inh” value: 0% for the first, 44% for the second.

Compared with `CN(C)CC(O)COc1ccc(Nc2nccc(-c3cnn4nc(N5CCOCC5)ccc34)n2)cc1` (stereo not drawn) [GW767488], `CN(C)CCOc1ccc(-c2cc(-c3c[nH]nc3-c3ccccn3)ccn2)cc1` [GW835314] is lower in “%Inh” value: 64% for the first, 10% for the second.

First: C[C@@H](Oc1cc(-c2cnn(C3CCNCC3)c2)cnc1N)c1c(Cl)ccc(F)c1Cl
Second: NC(=O)c1cc(-c2ccccc2)cc2c(C3CCNCC3)c[nH]c12 [GSK301362]
The “%Inh” value of the first is higher: 14% for the first, 0% for the second.

First: CCN(CC)CCCCNc1ncc2cc(-c3c(Cl)cccc3Cl)c(NC(=O)NC(C)(C)C)nc2n1
Second: O=C(NCCCN1CCOC1=O)c1cnc(NCc2cc(Cl)ccc2Cl)nc1NC1CCCC1
The “%Inh” value of the first is higher: 38% for the first, 7% for the second.

First: C[C@H]1Oc2cc(cnc2N)-c2c(nn(C)c2C#N)CN(C)C(=O)c2ccc(F)cc21
Second: Cc1cc2cn[nH]c2cc1-c1cccc2c(N)c(C(N)=O)nnc12
The “%Inh” value of the first is lower: 0% for the first, 17% for the second.

`C[C@@H]1CCN(C(=O)CC#N)C[C@@H]1N(C)c1ncnc2[nH]ccc12` and `Cl.Cl.Nc1nc(-c2ccc3c(N)n[nH]c3c2)cc(N2CCCC(NC(=O)c3ccccc3)C2)n1` (stereo not drawn) [GSK2286775] are the same in “%Inh” value: 0% for the first, 0% for the second.

`Cc1n[nH]c2ccc(-c3cc(OC[C@@H](N)Cc4ccccc4)cnc3-c3ccoc3)cc12.O=C(O)C(F)(F)F.O=C(O)C(F)(F)F` [GSK507358] and `Cc1occc1-c1nc(N)c(OC[C@@H](N)Cc2c[nH]c3ccccc23)cc1-c1cc2c(C)n[nH]c2cn1` [GSK1660450] are the same in “%Inh” value: 0% for the first, 0% for the second.

`CCn1c(-c2nonc2N)nc2c(C#CC(C)(C)O)nc(OCCN)cc21.Cl.Cl` [GSK902056] and `CC(C)Nc1cc(-c2ccc3c(N)n[nH]c3c2)nc(N)n1` [GSK2221681] are the same in “%Inh” value: 0% for the first, 0% for the second.

`Nc1nc(Nc2ccccc2)cc(-c2ccc3c(N)n[nH]c3c2)n1` [GSK2225749] and `CNC(=O)c1ccccc1Sc1ccc2c(/C=C/c3ccccn3)n[nH]c2c1` are the same in “%Inh” value: 0% for the first, 0% for the second.

`Cc1ccc(-n2nc(C(C)(C)C)cc2NC(=O)Nc2ccc(OCCN3CCOCC3)c3ccccc23)cc1` [GW839464] and `C=CC(=O)Nc1cc2c(Nc3ccc(F)c(Cl)c3)ncnc2cc1OCCCN1CCOCC1` [GW781483] are the same in “%Inh” value: 0% for the first, 0% for the second.

In the case of `Cc1cc(C(=O)Nc2ccc(Oc3ccc4nc(NC(=O)C5CC5)cn4n3)cc2)nn1-c1ccccc1`, the “%Inh” value is reported as 10%.

test system: NEK7; details: concentration: 1 μM,replicates: in singlicate; n = 1

`O=C(NCCNc1ccnc(NCc2ccc(F)cc2)n1)c1cc2ccccc2s1` [GSK1379944] and `COc1ccc(C[C@@H](CN)NC(=O)c2cc(Br)c(-c3ccnc4[nH]ccc34)s2)cc1.Cl.Cl` [GSK1389063] are the same in “%Inh” value: 0% for the first, 0% for the second.

`Cl.Cl.NC[C@H](CC1CCCCC1)NC(=O)c1cc(Br)c(-c2ccnc3[nH]ccc23)s1` [GSK1581427] and `Cl.Cl.NC[C@H](Cc1ccc(C(F)(F)F)cc1)NC(=O)c1cc(Br)c(-c2ccnc3[nH]ccc23)s1` [GSK1487252] are the same in “%Inh” value: 0% for the first, 0% for the second.

Going from `Cc1ccc2c(-c3ccncc3)c(-c3ccc(F)cc3)nn2c1.Cl` [GW461484] to `Cl.Oc1cc(-c2nc(-c3ccccc3)[nH]c2-c2ccncc2)ccc1Cl` [SB-386023], the “%Inh” value rises from 0% to 14%.

Going from `CC(C)N1C(=O)Cc2cc(Nc3ncc(C(F)(F)F)c(NCc4cccc(S(C)(=O)=O)c4)n3)ccc21` to `CCN(CC)CCOc1ccc(Nc2ncc3cc(-c4c(Cl)cccc4Cl)c(=O)n(C)c3n2)cc1` [SB-601273], the “%Inh” value falls from 12% to 0%.

Compared with `CN(C)CC(O)COc1ccc(Nc2nccc(-c3cnn4nc(N5CCOCC5)ccc34)n2)cc1` (stereo not drawn) [GW767488], `CN(C)CCOc1ccc(-c2cc(-c3c[nH]nc3-c3ccccn3)ccn2)cc1` [GW835314] is lower in “%Inh” value: 86% for the first, 8% for the second.

First: C[C@@H](Oc1cc(-c2cnn(C3CCNCC3)c2)cnc1N)c1c(Cl)ccc(F)c1Cl
Second: NC(=O)c1cc(-c2ccccc2)cc2c(C3CCNCC3)c[nH]c12 [GSK301362]
The “%Inh” value of the first is higher: 35% for the first, 3% for the second.

First: CCN(CC)CCCCNc1ncc2cc(-c3c(Cl)cccc3Cl)c(NC(=O)NC(C)(C)C)nc2n1
Second: O=C(NCCCN1CCOC1=O)c1cnc(NCc2cc(Cl)ccc2Cl)nc1NC1CCCC1
The “%Inh” value of the first is lower: 0% for the first, 22% for the second.

First: C[C@H]1Oc2cc(cnc2N)-c2c(nn(C)c2C#N)CN(C)C(=O)c2ccc(F)cc21
Second: Cc1cc2cn[nH]c2cc1-c1cccc2c(N)c(C(N)=O)nnc12
The “%Inh” value of the first is higher: 28% for the first, 0% for the second.

Compared with `C[C@@H]1CCN(C(=O)CC#N)C[C@@H]1N(C)c1ncnc2[nH]ccc12`, `Cl.Cl.Nc1nc(-c2ccc3c(N)n[nH]c3c2)cc(N2CCCC(NC(=O)c3ccccc3)C2)n1` (stereo not drawn) [GSK2286775] is lower in “%Inh” value: 9% for the first, 0% for the second.

First: Cc1n[nH]c2ccc(-c3cc(OC[C@@H](N)Cc4ccccc4)cnc3-c3ccoc3)cc12.O=C(O)C(F)(F)F.O=C(O)C(F)(F)F [GSK507358]
Second: Cc1occc1-c1nc(N)c(OC[C@@H](N)Cc2c[nH]c3ccccc23)cc1-c1cc2c(C)n[nH]c2cn1 [GSK1660450]
The “%Inh” value of the first is lower: 11% for the first, 100% for the second.

`CCn1c(-c2nonc2N)nc2c(C#CC(C)(C)O)nc(OCCN)cc21.Cl.Cl` [GSK902056] and `CC(C)Nc1cc(-c2ccc3c(N)n[nH]c3c2)nc(N)n1` [GSK2221681] are the same in “%Inh” value: 0% for the first, 0% for the second.

Going from `Nc1nc(Nc2ccccc2)cc(-c2ccc3c(N)n[nH]c3c2)n1` [GSK2225749] to `CNC(=O)c1ccccc1Sc1ccc2c(/C=C/c3ccccn3)n[nH]c2c1`, the “%Inh” value rises from 0% to 26%.

Going from `Cc1ccc(-n2nc(C(C)(C)C)cc2NC(=O)Nc2ccc(OCCN3CCOCC3)c3ccccc23)cc1` [GW839464] to `C=CC(=O)Nc1cc2c(Nc3ccc(F)c(Cl)c3)ncnc2cc1OCCCN1CCOCC1` [GW781483], the “%Inh” value rises from 0% to 11%.

`Cc1cc(C(=O)Nc2ccc(Oc3ccc4nc(NC(=O)C5CC5)cn4n3)cc2)nn1-c1ccccc1` was tested, and the “%Inh” value was 0%.
